Reference: PubChem BioAssay (Tox21)
Records with an inconclusive call do not appear. The source made the active and inactive calls. Unless noted, the call rests on the fitted dose curve; in most records, active means well fitted curve in the direction sought with a large enough effect in the repeat runs; inconclusive means weak or mixed curves; inactive means no such curve, though single readings can be large; an effect the other way counts as inactive or inconclusive.

What was measured:
[1] = qHTS assay to identify small molecule agonists of the hypoxia (HIF-1) signaling pathway - cell viability counter screen (AID 1224844; calls by dose curve; further: nearly all actives have a fitted effect of over 50% in size; further: potency means the concentration at half of the fitted maximal effect)
Procedure, shortened: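 Tox21 10K compounds were added to HRE-bla ME-180 cells (0.5% dialyzed FBS) and incubated 17 hrs at 37C; ATP-based CellTiter-Glo luminescence then reported cell viability in the same wells.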

[2] = qHTS assay to identify small molecule agonists of H2AX (AID 1224845; active means well fitted activation curve with a large enough effect in the signal ratio in the repeat runs, not every such curve was filed as active; the % refers to the signal ratio)
Procedure, shortened: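 Wild-type CHO-K1 cells plated overnight, then exposed 3 hr at 37C to compounds at 15 concentrations (0.76% DMSO). Lysed, then HTRF anti-pH2AX(S139)-cryptate/anti-H2AX-d2 detection after 24 hr at room temperature; emissions 665 and 620 nm.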

[3] = qHTS RealTime-Glo MT Cell Viability Assay in HEK293 cells - 32 hour (AID 1224868); further: nearly all actives have a fitted effect of over 50% in size; further: potency means the concentration at half of the fitted maximal effect
Procedure, shortened: (§1)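 Luminescence generated by NanoLuc from substrate produced by living HEK293 cells served as the viability signal. Each value reflects the reading at its stated time point during continuous 40 h compound exposure at 37 C.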

[4] = A CellTox Green Cytotoxicity Assay to monitor cytotoxicity in HEK293 cells - 0 hour (AID 1224869); further: nearly all actives have a fitted effect of over 50% in size
Procedure, shortened: (§2)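 Cytotoxicity was tracked continuously in HEK293 cells by a DNA-binding dye excluded from viable cells. Compounds were transferred in DMSO 5 h after seeding; fluorescence was recorded at intervals up to 40 h.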

[5] = qHTS RealTime-Glo MT Cell Viability Assay in HepG2 cells - 40 hour (AID 1224870); further: nearly all actives have a fitted effect of over 50% in size; further: potency means the concentration at half of the fitted maximal effect
Procedure, shortened: (§3)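 HepG2 cells mixed with RealTime-Glo MT reagents (NanoLuc plus cell-permeant prosubstrate) were seeded at 600 cells/well, incubated 5 h at 37 C/5% CO2, then pinned with compounds in DMSO; nonlytic luminescence tracked viability during 40 h treatment.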

[6] = qHTS RealTime-Glo MT Cell Viability Assay in HEK293 cells - 16 hour (AID 1224872); further: nearly all actives have a fitted effect of over 50% in size; further: potency means the concentration at half of the fitted maximal effect
Procedure, shortened: as §1

[7] = qHTS RealTime-Glo MT Cell Viability Assay in HEK293 cells - 40 hour (AID 1224874); details: RealTime-Glo luminescence; max response: active compounds read low; further: nearly all actives have a fitted effect of over 50% in size; further: potency means the concentration at half of the fitted maximal effect
Procedure, shortened: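 Nonlytic bioluminescent viability monitoring. HEK293 at 600 cells/well with reagent; 5 h settle; compound transfer by pintool; plates held at 37 C and read at set time points.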

[8] = A CellTox Green Cytotoxicity Assay to monitor cytotoxicity in HEK293 cells - 24 hour (AID 1224875); further: nearly all actives have a fitted effect of over 45% in size; further: potency means the concentration at half of the fitted maximal effect
Procedure, shortened: as §2

[9] = A CellTox Green Cytotoxicity Assay to monitor cytotoxicity in HepG2 cells - 16 hour (AID 1224876); further: nearly all actives have a fitted effect of over 45% in size; further: potency means the concentration at half of the fitted maximal effect
Procedure, shortened: (§4)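 Real-time, homogeneous cytotoxicity readout: dead-cell DNA staining by CellTox Green in HepG2 monolayers, fluorescence measured at timed intervals up to 40 h of continuous compound exposure.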

[10] = A CellTox Green Cytotoxicity Assay to monitor cytotoxicity in HepG2 cells - 24 hour (AID 1224878); further: nearly all actives have a fitted effect of over 45% in size; further: potency means the concentration at half of the fitted maximal effect
Procedure, shortened: as §4

[11] = qHTS assay to identify small molecule agonists of the hypoxia (HIF-1) signaling pathway (AID 1224846; active means well fitted activation curve with a large enough effect in the signal ratio in the repeat runs, not every such curve was filed as active; the % refers to the signal ratio)
Procedure, shortened: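 Steps: seed ME-180 HRE-bla cells (2,000/well, 0.5% dialyzed FBS); incubate 5 hrs at 37C; pin-transfer compounds or DMSO; incubate 17 hrs; add LiveBLAzer B/G substrate CCF4-AM; measure reporter activation by FRET.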

[12] = qHTS assay to identify small molecule agonists of H2AX - cell viability counter screen (AID 1224847; calls by dose curve; further: nearly all actives have a fitted effect of over 30% in size; further: potency means the concentration at half of the fitted maximal effect)
Procedure, shortened: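 Read-out: CellTiter-Glo luminescence, 30 min RT. Cells: wild-type CHO-K1, 1000/well, 10% FBS, plated overnight at 37C. Treatment: 15 concentrations, 3 hr, 37C, 0.76% DMSO.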

[13] = qHTS RealTime-Glo MT Cell Viability Assay in HepG2 cells - 24 hour (AID 1224867); further: nearly all actives have a fitted effect of over 50% in size; further: potency means the concentration at half of the fitted maximal effect
Procedure, shortened: (§5)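 Tox21 10K library screened in qHTS format on HepG2 cells carrying RealTime-Glo reagents. Compounds were added after a 5 h preincubation, and the luminescent signal from continuous culture was measured repeatedly during 40 h treatment.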

[14] = A CellTox Green Cytotoxicity Assay to monitor cytotoxicity in HEK293 cells - 40 hour (AID 1224871); further: nearly all actives have a fitted effect of over 45% in size; further: potency means the concentration at half of the fitted maximal effect
Procedure, shortened: as §2

[15] = qHTS RealTime-Glo MT Cell Viability Assay in HepG2 cells - 8 hour (AID 1224873); further: nearly all actives have a fitted effect of over 55% in size
Procedure, shortened: as §3

[16] = qHTS RealTime-Glo MT Cell Viability Assay in HepG2 cells - 32 hour (AID 1224877); further: nearly all actives have a fitted effect of over 55% in size; further: potency means the concentration at half of the fitted maximal effect
Procedure, shortened: as §5

[17] = target: Thyrotropin receptor (Homo sapiens) (UniProt P16473); assay: qHTS assay to identify small molecule agonists of the thyroid stimulating hormone receptor (TSHR) signaling pathway (AID 1224843; calls by dose curve; further: nearly all actives have a fitted effect of over 45% in size)
Procedure, shortened: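 TSHR-expressing HEK293 cells (800 per well) were exposed to compounds for 30 min at room temperature. cAMP was then detected by HTRF competition with cAMP-d2 and anti-cAMP cryptate, read after 1 h at room temperature. Fifteen concentrations, triplicate.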

[18] = A CellTox Green Cytotoxicity Assay to monitor cytotoxicity in HepG2 cells - 40 hour (AID 1224879); further: nearly all actives have a fitted effect of over 40% in size; further: potency means the concentration at half of the fitted maximal effect
Procedure, shortened: as §4

[19] = qHTS assay to identify small molecule antagonists of the estrogen related receptor (ERR) signaling pathway from Tox21 library (AID 1224848); further: nearly all actives have a fitted effect of over 50% in size; further: potency means the concentration at half of the fitted maximal effect
Procedure, shortened: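 Cells: ERR line, 2,000/well; 6 h preincubation 37 C/5% CO2. Cpd in DMSO via pin tool; 18 h, 37 C. ONE-Glo, 30 min RT, luminescence.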

[20] = qHTS assay to identify small molecule agonists of the estrogen related receptor (ERR) signaling pathway from Tox21 library (AID 1224849; calls by dose curve; further: nearly all actives have a fitted effect of over 15% in size); details: ERR reporter cell line, ONE-Glo luciferase, 18 h; at 92.4 µM (top of the series) unless noted
Procedure, shortened: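 Agonist signal is luciferase luminescence from an ERR reporter cell line treated 18 h at 37 C with DMSO-dissolved compounds, read 30 min after ONE-Glo addition at room temperature.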
On the % scale 0 is the no-effect control and ±100 the full control effect.

Sequence of Thyrotropin receptor (Homo sapiens) (P16473 whole entry, looked up): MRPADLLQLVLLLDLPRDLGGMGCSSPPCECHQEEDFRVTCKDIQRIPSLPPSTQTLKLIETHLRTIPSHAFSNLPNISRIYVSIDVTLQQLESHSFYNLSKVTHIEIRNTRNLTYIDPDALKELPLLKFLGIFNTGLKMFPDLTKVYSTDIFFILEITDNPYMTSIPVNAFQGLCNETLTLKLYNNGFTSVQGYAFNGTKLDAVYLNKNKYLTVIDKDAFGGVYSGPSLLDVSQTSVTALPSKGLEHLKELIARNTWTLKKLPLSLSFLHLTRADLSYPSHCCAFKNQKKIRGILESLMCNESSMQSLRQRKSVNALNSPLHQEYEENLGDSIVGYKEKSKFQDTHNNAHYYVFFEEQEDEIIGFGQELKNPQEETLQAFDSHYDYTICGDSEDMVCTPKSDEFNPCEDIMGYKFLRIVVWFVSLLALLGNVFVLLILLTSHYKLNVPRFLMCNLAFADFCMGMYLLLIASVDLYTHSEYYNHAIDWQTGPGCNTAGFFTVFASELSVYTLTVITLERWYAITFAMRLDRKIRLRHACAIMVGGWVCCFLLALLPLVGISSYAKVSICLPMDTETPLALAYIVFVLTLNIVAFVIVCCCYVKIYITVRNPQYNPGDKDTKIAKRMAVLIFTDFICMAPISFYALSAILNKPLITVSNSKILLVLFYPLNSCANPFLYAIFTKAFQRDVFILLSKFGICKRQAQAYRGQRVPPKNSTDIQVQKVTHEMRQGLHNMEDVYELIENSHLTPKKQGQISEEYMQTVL

CC1(CN2CCC(n3c(=O)[nH]c4ccccc43)CC2)OCc2ccccc2-n2cccc21 (configuration not stated)
active: Potency [1] 23.9 µM | Potency [3] 19 µM | Potency [6] 10.7 µM | Potency [7] 19 µM
inactive: Potency [2] | Potency [4] | Potency [5] | Potency [8] | Potency [9] | Potency [10]

CC(C)(C)C(=O)C(=O)O
inactive: Potency [1] | outcome [11] | Potency [12] | Potency [13] | Potency [3] | Potency [4] | Potency [5] | Potency [14] | Potency [6] | Potency [15] | max response [7] 0.984% | Potency [9] | Potency [16] | Potency [10]

CCOC(=O)c1ccc(O)c(O)c1
inactive: Potency [17] | outcome [11] | Potency [12] | Potency [13] | Potency [3] | Potency [4] | Potency [5] | Potency [6] | Potency [15] | max response [7] -21.6% | Potency [8] | Potency [16] | Potency [10] | Potency [18]

C/C=C/C=C/C=O
active: Potency [1] 48.6 µM
inactive: Potency [2] | outcome [11] | Potency [12] | Potency [19] | activity change, positive = activation [20] 4.86% | Potency [4] | Potency [5] | Potency [6] | Potency [15] | max response [7] 10.8% | Potency [8] | Potency [9] | Potency [16] | Potency [10] | Potency [18]

CN1CCCC(CC2c3ccccc3Sc3ccccc32)C1 (configuration not stated)
inactive: Potency [17] | activity change, positive = activation [20] -39.8% [at 42.5 µM] | Potency [4] | Potency [15]
active: Potency [13] 23.9 µM | Potency [3] 23.9 µM | Potency [5] 26.8 µM | Potency [14] 23.9 µM | Potency [7] 23.9 µM | Potency [8] 23.9 µM | Potency [9] 23.9 µM | Potency [16] 23.9 µM | Potency [10] 21.3 µM | Potency [18] 23.9 µM

C=C1c2cccc(O)c2C(O)=C2C(=O)[C@]3(O)C(O)=C(C(N)=O)C(=O)[C@@H](N(C)C)[C@@H]3[C@@H](O)[C@H]12
inactive: Potency [1] | Potency [2] | Potency [12] | activity change, positive = activation [20] -14.2% [at 42.5 µM] | Potency [13] | Potency [3] | Potency [4] | Potency [5] | Potency [14] | Potency [6] | Potency [15] | max response [7] 3.62% | Potency [8] | Potency [9] | Potency [16] | Potency [10] | Potency [18]

c1csc(SSc2cccs2)c1
inactive: Potency [17] | Potency [12] | activity change, positive = activation [20] -56.7% | Potency [8] | Potency [9]
active: Potency [19] 61.1 µM | Potency [18] 54.9 µM

CN(C)CCC=C1c2ccccc2C=Cc2ccccc21
active: Potency [9] 23.9 µM | Potency [10] 23.9 µM | Potency [18] 23.9 µM
inactive: Potency [1] | Potency [2] | Potency [12] | Potency [19] | activity change, positive = activation [20] -12.5% [at 42.5 µM] | Potency [13] | Potency [5] | Potency [6] | Potency [15] | Potency [8]

O=C1CCCCCCCCCCOCCCCO1
active: Potency [14] 49 µM | Potency [8] 49 µM
inactive: Potency [1] | Potency [2] | outcome [11] | Potency [12] | Potency [13] | Potency [3] | Potency [4] | Potency [5] | Potency [6] | Potency [15] | max response [7] -14.4% | Potency [9] | Potency [16] | Potency [10] | Potency [18]

CC(CC1c2ccccc2CCc2ccccc21)CN(C)C (configuration not stated)
inactive: Potency [2] | outcome [11] | Potency [12] | Potency [13] | Potency [3] | Potency [4] | Potency [5] | Potency [14] | Potency [6] | Potency [15] | Potency [8] | Potency [9] | Potency [16]
active: Potency [1] 10.7 µM

CC(=O)Nc1cc(S(=O)(=O)O)cc2cc(S(=O)(=O)O)c(N=Nc3ccccc3)c(O)c12
inactive: Potency [1] | outcome [11] | activity change, positive = activation [20] -5.56% | Potency [13] | Potency [3] | Potency [14] | Potency [6] | Potency [15] | Potency [8] | Potency [9] | Potency [16] | Potency [10] | Potency [18]
active: Potency [12] 50.5 µM

CN1C(=O)OC(C)(C)C1=O
inactive: Potency [1] | Potency [2] | Potency [12] | Potency [19] | activity change, positive = activation [20] 4.82% | Potency [13] | Potency [3] | Potency [5] | Potency [14] | Potency [6] | Potency [15] | max response [7] 0.839% | Potency [8] | Potency [9] | Potency [10] | Potency [18]

CC[N+](CC)(CCNC(=O)C(=O)NCC[N+](CC)(CC)Cc1ccccc1Cl)Cc1ccccc1Cl
inactive: Potency [1] | Potency [2] | Potency [12] | Potency [19] | activity change, positive = activation [20] 8.73% [at 42.5 µM] | Potency [3] | Potency [4] | Potency [5] | Potency [14] | Potency [6] | Potency [15] | max response [7] 0.73% | Potency [8] | Potency [9] | Potency [16] | Potency [10] | Potency [18]

Nc1nnc(-c2ccc([N+](=O)[O-])o2)o1
inactive: Potency [1] | Potency [2] | outcome [11] | Potency [12] | Potency [3] | Potency [4] | Potency [14] | Potency [6] | Potency [15] | max response [7] -27% | Potency [8] | Potency [9] | Potency [10]

Cc1cc(O)c(C)c(C)c1O
inactive: Potency [1] | Potency [2] | outcome [11] | Potency [12] | Potency [19] | activity change, positive = activation [20] 2.57% [at 42.5 µM] | Potency [13] | Potency [4] | Potency [5] | Potency [15] | Potency [9] | Potency [16] | Potency [10] | Potency [18]

CN1C(=O)N(c2ccccc2Br)Cc2cnc(Nc3ccc4c(c3)OCC(CO)O4)nc21 (configuration not stated)
inactive: Potency [1] | Potency [2] | activity change, positive = activation [20] -69.6% | Potency [4] | Potency [14] | Potency [8] | Potency [9]
active: Potency [12] 31.8 µM | Potency [19] 8.63 µM | Potency [3] 6.16 µM | Potency [6] 6.92 µM | Potency [7] 4.36 µM
